The results in this text go back to the antibiotic and cytotoxicity screens of Wong et al. (2023).

Among all 39,000 compounds or so, about 3,300 (8.5%) were called active. This is one part of a sample in which actives are shown more often than they occur.

For the test, the system named is HepG2. Description: cytotoxicity call (relative viability < 0.9). The following applies: 10 µM.
As to `Cc1noc(C)c1NC(=O)Nc1ccc2c(c1)C(=O)N([C@H](C)CO)C[C@H](C)[C@H](CN(C)S(=O)(=O)c1ccc(F)cc1)OCCCC[C@@H](C)O2`, the cytotoxicity call is “inactive”. Under `C[C@@H]1CN([C@H](C)CO)C(=O)c2cccc(NC(=O)Nc3cccc4ccccc34)c2O[C@@H]1CN(C)C(=O)NC1CCCCC1` stands “inactive”; under `COc1ccc(S(=O)(=O)N(C)C)cc1`, “inactive”; under `C[C@@H]1CN([C@@H](C)CO)C(=O)c2cc(C#Cc3cccc(F)c3)cnc2O[C@H]1CN(C)CC1CCOCC1`, “inactive”. Under `C[C@@H]1CCCCO[C@H](CN(C)C(=O)C2CCCCC2)[C@H](C)CN([C@H](C)CO)C(=O)c2cc(NS(=O)(=O)c3ccccc3)ccc2O1` stands “inactive”; under `C[C@H](CO)N1C[C@H](C)[C@H](CN(C)C(=O)C2CCCCC2)OCCCC[C@H](C)Oc2ccc(NC(=O)c3ccccc3)cc2C1=O`, “inactive”; under `C[C@@H]1CN([C@@H](C)CO)C(=O)Cc2cc(NC(=O)CCN3CCOCC3)ccc2O[C@@H]1CN(C)S(=O)(=O)c1cccs1`, “inactive”. Under `CC(C)NC(=O)Nc1ccc2c(c1)CC(=O)N([C@H](C)CO)C[C@@H](C)[C@H](CN(C)Cc1ccc(C(=O)O)cc1)O2` stands “inactive”; under `C[C@H](CO)N1C[C@H](C)[C@H](CN(C)S(=O)(=O)c2cccs2)Oc2ncc(-c3ccc(F)cc3)cc2C1=O`, “inactive”. Consider `C=CCN1C(=O)[C@@H]2[C@@H](C1=O)[C@@H]1C=C[C@@H]2C1`, for which the cytotoxicity call is “inactive”. For the molecule `C[C@@H]1CN([C@@H](C)CO)C(=O)c2cc(NC(=O)Nc3ccc(F)cc3)ccc2O[C@@H](C)CCCCO[C@@H]1CN(C)S(=O)(=O)c1ccc(Cl)cc1`, the cytotoxicity call is “inactive”. Under `COc1ccc(NC(=O)N(C)C[C@H]2Oc3c(NS(C)(=O)=O)cccc3C(=O)N([C@@H](C)CO)C[C@H]2C)cc1` stands “inactive”; under `C[C@H](CO)N1C[C@H](C)[C@H](CN(C)Cc2ccc(Oc3ccccc3)cc2)Oc2ccc(NS(=O)(=O)c3ccc(Cl)cc3)cc2CC1=O`, “active”.

For `C[C@H](CO)N1C[C@H](C)[C@H](CN(C)Cc2ccccc2)Oc2c(NS(=O)(=O)c3cn(C)cn3)cccc2C1=O`, the cytotoxicity call is “inactive”. In the case of `OC1(c2ccc(Cl)c(C(F)(F)F)c2)CCN(CCCC(c2ccc(F)cc2)c2ccc(F)cc2)CC1` [listing 1 of 2 here], the cytotoxicity call was “active”. In the case of `C[C@H]1CCCCO[C@H](CN(C)C(=O)C2CCCCC2)[C@@H](C)CN([C@@H](C)CO)C(=O)c2cc(NC(=O)CCC(F)(F)F)ccc2O1`, the cytotoxicity call was “inactive”. `O=C(C[C@@H]1CC[C@H]2[C@@H](COC[C@H](O)CN2C(=O)Nc2cccc(Cl)c2)O1)NCCCN1CCOCC1`: the cytotoxicity call is “inactive”.

For `C[C@H](CO)N1C[C@H](C)[C@@H](CN(C)C(=O)Cc2cccnc2)Oc2ncc(C#Cc3ccccc3F)cc2C1=O`, the cytotoxicity call was “inactive”. `C[C@H]1CN([C@@H](C)CO)C(=O)c2cccc(NC(=O)NC3CCCCC3)c2O[C@H]1CN(C)Cc1ccc(Oc2ccccc2)cc1`: the cytotoxicity call is “inactive”.

Take `CC1CCC2(OC1)OC1CC3C4CC=C5CC(O)CCC5(C)C4CCC3(C)C1C2C` (stereo unspecified): the cytotoxicity call is “inactive”.

On to `CNC[C@@H]1Oc2ccc(NC(=O)Cn3cnnn3)cc2CC(=O)N([C@@H](C)CO)C[C@H]1C`, for which the cytotoxicity call was “active”.

`C[C@H](CO)N1C[C@H](C)[C@H](CN(C)C(=O)C2CCCCC2)OCCCC[C@H](C)Oc2ccc(NS(=O)(=O)c3cccs3)cc2C1=O`: the cytotoxicity call is “inactive”. Turning to `Cc1ccc(=O)n(-c2ccccc2)c1`, the cytotoxicity call was “inactive”. The value for `Cc1noc(C)c1S(=O)(=O)N(C)C[C@@H]1OCCCC[C@@H](C)Oc2ccc(NC(=O)Nc3ccc(F)cc3)cc2C(=O)N([C@H](C)CO)C[C@@H]1C` was “inactive”.

For `C[C@@H]1CN([C@@H](C)CO)C(=O)c2cccc(NC(=O)Nc3ccc(C(F)(F)F)cc3)c2O[C@@H]1CN(C)C(=O)Nc1ccc(C(F)(F)F)cc1`, the cytotoxicity call is “active”. The value for `O=C(COc1ccc(S(=O)(=O)N2CCOCC2)cc1)N1CCOCC1` was “inactive”; that for `COc1ccccc1C(=O)Nc1ccc2c(c1)C(=O)N(C)[C@H]1CC[C@@H](CC(=O)NCCc3ccncc3)O[C@H]1CO2` was “inactive”. Turning to `C[C@@H]1CCCCO[C@@H](CN(C)Cc2ccccc2)[C@@H](C)CN([C@H](C)CO)C(=O)c2cc(NC(=O)Nc3cccc4ccccc34)ccc2O1`, the cytotoxicity call was “inactive”. For `COCCNC(=O)C[C@@H]1CC[C@@H]2[C@H](COC[C@@H](O)CN2C(=O)Nc2ccccc2OC)O1`, the cytotoxicity call was “inactive”. Under `Cc1noc(C)c1S(=O)(=O)Nc1ccc2c(c1)CC(=O)N([C@H](C)CO)C[C@H](C)[C@H](CN(C)S(C)(=O)=O)O2` stands “inactive”. On to `C[C@@H]1CN([C@@H](C)CO)C(=O)c2c(c3ccccc3n2C)-c2ccccc2CO[C@@H]1CN(C)Cc1ccc(O)cc1`, for which the cytotoxicity call is “inactive”. Take `CN(CC=Cc1ccccc1)Cc1cccc2ccccc12.Cl`: the cytotoxicity call is “inactive”. The value for `Cc1noc(C)c1S(=O)(=O)Nc1ccc2c(c1)C(=O)N([C@H](C)CO)C[C@@H](C)[C@@H](CN(C)Cc1ccccc1)O2` was “inactive”; that for `OC[C@H]1O[C@H]([S][Au])[C@H](O)[C@@H](O)[C@@H]1O` was “active”.

As for `C[C@@H]1CCCCO[C@@H](CN(C)S(=O)(=O)c2ccc(F)cc2)[C@H](C)CN([C@H](C)CO)C(=O)c2cc(NC(=O)CCC(F)(F)F)ccc2O1`, the cytotoxicity call is “inactive”.

Take `O=C([C@H]1CCCCN1)N1CCCC1`: the cytotoxicity call is “inactive”.

In the case of `Cc1ccc(S(=O)(=O)N(C)C[C@H]2OCCCC[C@H](C)Oc3ccc(NC(=O)Nc4ccc(C(F)(F)F)cc4)cc3C(=O)N([C@H](C)CO)C[C@@H]2C)cc1`, the cytotoxicity call was “inactive”. Under `Cc1ccc(S(=O)(=O)Nc2ccc3c(c2)C(=O)N([C@H](C)CO)C[C@H](C)[C@@H](CN(C)S(=O)(=O)c2ccc(Cl)cc2)OCCCC[C@H](C)O3)cc1` stands “active”; under `Cc1ccc(S(=O)(=O)N[C@H]2CC[C@@H](CC(=O)NCc3ccc(Cl)c(Cl)c3)O[C@@H]2CO)cc1`, “inactive”; under `CC(C)NC(=O)Nc1ccc2c(c1)C(=O)N([C@H](C)CO)C[C@H](C)[C@H](CN(C)Cc1ccc(C(F)(F)F)cc1)OCCCC[C@@H](C)O2`, “inactive”. Under `Cc1noc(C)c1S(=O)(=O)Nc1ccc2c(c1)C(=O)N([C@@H](C)CO)C[C@H](C)[C@H](CN(C)C(=O)Nc1ccc(C(F)(F)F)cc1)OCCCC[C@H](C)O2` stands “inactive”; under `COc1ccc2c3c([nH]c2c1)[C@@H](CO)N(C[C@]13CCN(CCc2ccccc2)CC1)C(=O)CN1CCOCC1`, “inactive”; under `C[C@@H]1CN([C@H](C)CO)C(=O)c2cc(NS(=O)(=O)c3ccc(Cl)cc3)ccc2O[C@@H](C)CCCCO[C@H]1CN(C)C(=O)Nc1ccc(F)cc1`, “active”. Under `C[C@H]1CCCCO[C@H](CN(C)Cc2ccc3c(c2)OCO3)[C@@H](C)CN([C@@H](C)CO)C(=O)c2cc(NC(=O)Nc3cccc4ccccc34)ccc2O1` stands “active”. For the molecule `Cc1noc(C)c1NC(=O)N(C)C[C@H]1Oc2c(NC(=O)c3cnccn3)cccc2C(=O)N([C@@H](C)CO)C[C@H]1C`, the cytotoxicity call is “inactive”. With `C[C@@H]1CN([C@@H](C)CO)C(=O)c2cccc(NC(=O)Nc3ccc(C(F)(F)F)cc3)c2O[C@H]1CN(C)S(=O)(=O)c1ccc(Cl)cc1`, the cytotoxicity call is “inactive”. On to `C[C@H]1CCCCO[C@H](CN(C)S(=O)(=O)c2ccc(F)cc2)[C@@H](C)CN([C@@H](C)CO)C(=O)c2cc(NC(=O)Cc3ccccc3)ccc2O1`, for which the cytotoxicity call is “inactive”. For the molecule `OC1(c2ccc(Cl)c(C(F)(F)F)c2)CCN(CCCC(c2ccc(F)cc2)c2ccc(F)cc2)CC1` [listing 2 of 2 here], the cytotoxicity call was “active”. Under `COc1ccc(S(=O)(=O)N2C[C@@H](O)COC[C@@H]3O[C@H](CC(=O)NCc4ccc(Cl)c(Cl)c4)CC[C@H]32)cc1` stands “inactive”.

On to `O=C(C[C@H]1CC[C@H]2[C@@H](COC[C@@H](O)CN2C(=O)Nc2ccc(Cl)cc2)O1)NCCc1ccncc1`, for which the cytotoxicity call is “active”. Under `COc1ccc(S(=O)(=O)N(C)C[C@@H]2Oc3ncc(C#CCN(C)C)cc3C(=O)N([C@H](C)CO)C[C@@H]2C)cc1` stands “inactive”; under `O=C(C[C@H]1CC[C@@H](NC(=O)CN2CCOCC2)[C@H](CO)O1)NC1CCC1`, “inactive”; under `C[C@@H]1CN([C@@H](C)CO)C(=O)c2cc(NC(=O)Nc3cccc4ccccc34)ccc2O[C@@H](C)CCCCO[C@H]1CN(C)C(=O)NC1CCCCC1`, “inactive”.

Turning to `COc1ccccc1CN1C(=O)c2ccccc2[C@](Cc2ccccc2I)(C(=O)NCCCN(C)C)[C@@H]1c1ccc(CO)cc1`, the cytotoxicity call is “active”. The value for `C[C@@H]1CN([C@H](C)CO)C(=O)c2cc(NC(=O)CCC(F)(F)F)ccc2O[C@@H](C)CCCCO[C@H]1CN(C)C(=O)C1CCCCC1` was “inactive”; that for `C[C@@H]1CN([C@@H](C)CO)C(=O)Cc2cc(NC(=O)c3ccncc3)ccc2O[C@@H]1CN(C)Cc1ccc(-c2ccccc2)cc1` was “inactive”; that for `O=c1[nH]ncn1-c1ccccc1` was “inactive”. As for `CC(C)NC(=O)Nc1ccc2c(c1)CC(=O)N([C@H](C)CO)C[C@H](C)[C@H](CN(C)Cc1ccc3c(c1)OCO3)O2`, the cytotoxicity call was “inactive”. The value for `C[C@@H]1CN([C@@H](C)CO)C(=O)c2cc(NC(=O)Nc3ccc(F)cc3)ccc2O[C@@H](C)CCCCO[C@H]1CN(C)CC1CCCCC1` was “active”; that for `N=C(N)c1ccc(OCCCCCOc2ccc(C(=N)N)cc2)cc1.O=S(=O)(O)CCO.O=S(=O)(O)CCO` was “active”; that for `CCN1C[C@]23CN(C(=O)c4cnccn4)C[C@@H](C[C@H]2S1(=O)=O)O3` was “inactive”.

`C[C@@H]1CN([C@@H](C)CO)C(=O)c2cc(NC(=O)Nc3cccc4ccccc34)ccc2O[C@@H]1CN(C)Cc1ccncc1`: the cytotoxicity call was “inactive”. Consider `C[C@@H]1CCCCO[C@H](CN(C)C(=O)c2ccncc2)[C@H](C)CN([C@@H](C)CO)C(=O)c2cc(NS(=O)(=O)c3ccc(Cl)cc3)ccc2O1`, for which the cytotoxicity call is “inactive”. Under `CN(C)CCCCCCNC(=O)[C@H]1C[C@H]2C(=O)NCC(=O)N2[C@H]1c1cccc(OCCO)c1` stands “inactive”; under `C[C@H]1CN([C@@H](C)CO)C(=O)c2cc(C#Cc3ccc(F)cc3)cnc2O[C@@H]1CN(C)Cc1ccccn1`, “inactive”; under `COc1ccc(CC(N)C(=O)NC2C(CO)OC(n3cnc4c(N(C)C)ncnc43)C2O)cc1.Cl.Cl` (stereo unspecified), “active”. The value for `CC(C)NC(=O)N(C)C[C@H]1OCCCC[C@H](C)Oc2ccc(NC(=O)Nc3ccccc3)cc2C(=O)N([C@H](C)CO)C[C@@H]1C` was “inactive”. Under `CCC(=O)N1CCC[C@H](C(=O)O)C1` stands “inactive”; under `CC(C)NC(=O)Nc1ccc2c(c1)C(=O)N([C@@H](C)CO)C[C@@H](C)[C@@H](CN(C)Cc1ccc(C(F)(F)F)cc1)OCCCC[C@H](C)O2`, “inactive”; under `C[C@@H]1CCCCO[C@H](CN(C)Cc2ccc3c(c2)OCO3)[C@H](C)CN([C@H](C)CO)C(=O)c2cc(NS(=O)(=O)c3ccc(F)cc3)ccc2O1`, “inactive”. On to `CC1(C)C=Cc2c(nc3ccccc3c2NCc2ccccc2)C1`, for which the cytotoxicity call is “active”.
